{
  "source": "PubChem BioAssay AID1671190",
  "about": "(National Center for Advancing Translational Sciences (NCATS), 2021)",
  "note": "“And” between values parts separate entries of the source, which are not always exact repeats. Identical values can stand only once. About 6,100 (1.1%) of roughly 580,000 compounds were called active. Another 15% or so got no clear call; they are omitted. Calls come from the whole dose curve; as a rule, active = well fitted inhibition curve with a large enough effect; inconclusive = small, poorly fitted or top-dose-only effect, or another doubt; inactive = no such curve, though single readings can be large or run the other way. What follows is part of a selection rich in actives, with near analogues and random picks from the rest. Where a call stands in place of a potency, no number is given. Potency is the fitted concentration of half-maximal effect.",
  "data": [
    {"target": "Polyunsaturated fatty acid lipoxygenase ALOX12 (Homo sapiens) (UniProt P18054)", "sequence (P18054 whole entry, looked up)": "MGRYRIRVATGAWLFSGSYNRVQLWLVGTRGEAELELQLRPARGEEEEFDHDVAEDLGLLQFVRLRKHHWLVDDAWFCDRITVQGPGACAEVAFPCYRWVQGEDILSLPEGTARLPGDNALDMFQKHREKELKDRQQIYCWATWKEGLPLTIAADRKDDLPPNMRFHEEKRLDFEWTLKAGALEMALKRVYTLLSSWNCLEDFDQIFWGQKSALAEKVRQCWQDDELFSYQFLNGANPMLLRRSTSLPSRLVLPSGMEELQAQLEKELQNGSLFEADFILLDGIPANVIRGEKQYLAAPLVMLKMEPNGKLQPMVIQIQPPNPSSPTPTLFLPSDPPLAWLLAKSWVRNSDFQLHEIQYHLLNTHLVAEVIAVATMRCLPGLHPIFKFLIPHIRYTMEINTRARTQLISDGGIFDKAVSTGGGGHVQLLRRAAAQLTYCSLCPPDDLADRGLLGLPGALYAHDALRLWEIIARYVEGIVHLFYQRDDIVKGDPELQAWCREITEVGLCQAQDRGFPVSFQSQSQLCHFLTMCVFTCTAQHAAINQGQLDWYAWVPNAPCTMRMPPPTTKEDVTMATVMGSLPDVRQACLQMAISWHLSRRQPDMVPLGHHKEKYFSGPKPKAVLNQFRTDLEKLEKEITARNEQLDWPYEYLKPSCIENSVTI", "test": "Primary qHTS assay for inhibitors of human arachidonate 12S-lipoxygenase (ALOX12): Round 2", "settings": "purified 12hLO, xylenol orange hydroperoxide absorbance; series mostly up to 108 µM", "excerpt": "Assay Provider: Theodore R. Holman Ph.D. University of California, Santa Cruz, California Human lipoxygenase 12hLO is a member of the closely related lipoxygenase family of enzymes which catalyze the site-specific oxidation of arachidonic acid to various hormone precursor molecules and as such is a candidate for drug development in a variety of disease areas, such as cancer and inflammation. Inhibition of 12hLO activity was screened by utilizing arachidonic acid as a substrate. The extent of hydroperoxide product formation was measured by a secondary chromogenic reaction in which xylenol orange (XO, Sigma-Aldrich, cat. number 39,818-7) reacts with the ferric ions produced from the reaction between the hydroperoxide and ferrous ions. The Fe (III)-XO complex is characterized with red-shifted absorbance at 560 nm. A purified preparation of human 12hLO was supplied by Dr. Holman laboratory, University of California, Santa Cruz.\nPROTOCOL TABLE SEQUENCE No. (e.g., 1, 2, 3, etc.); […] (e.g., Cells, Incubation, Reagent, etc.); VALUE; DESCRIPTION 1; Enzyme; 3 uL; 150 nM 12hLO enzyme solution dispensed in 1536-well Greiner black, clear bottom plates. 2; Compound; 23 nL; compounds and controls were added. 3; Incubate; 15 min; room temperature. 4; Substrate; 1 uL; 40 uM arachidonic acid (final concentration). 5; Incubate; 30 min; room temperature. 6; Reagent; 4 uL; Fe-XO solution was added to each well. 7; Incubation; 30 min; room temperature 8; Detector; absorbance; Read 1 at 405 nm absorbance using ViewLux (Perkin-Elmer) CCD imager. 9; Detector; absorbance; Read 2 at 573 nm absorbance using ViewLux (Perkin-Elmer) CCD imager. NOTES (numbers refer to sequence above) 1; 150 nM 12hLO (final concentration) in buffer solution (25 mM Hepes, 0.01% Triton X-100, pH 7.0) was dispensed in columns 1, 2, 5-48. Column 1 is neutral (100% activity). Buffer only was dispensed in columns 3 and 4 as no enzyme negative controls. The plates were covered with metal lids with gas-exchange holes. 2; Compounds were pin transferred via a Kalypsys Pin Tool (Wako USA) in column 5-48. Control compound was transferred in column 2, titration of nordihydroguaiaretic acid (NDGA, Sigma-Aldrich, N5023) with top concentration of 20 mM in DMSO then 1:3 dilution in duplicate. Dilution factor of 23 nL into 4 uL final assay volume. 3; Covered assay plates were incubated for 15 min at room temperature. 4; Substrate was added to start the reaction; 40 uM arachidonic acid (Sigma-Aldrich, St. Louis, MO) was dispensed throughout the plate. 6; Chromogenic detection reagent solution (divalent iron/xylenol orange, Fe-XO) was added to each well: 200 uM xylenol orange, 300 uM ferrous ammonium sulfate prepared freshly in 50 mM sulfuric acid. 8, 9; Two absorbance readouts were obtained at 405 nm and at 573 nm using a ViewLux high-throughput CCD plate imager (Perkin-Elmer). The 573 to 405 (Read 2 / Read 1) absorbance ratio was used to compute reaction progress.", "values": [
      {"smiles": "CCNC(=O)CN(c1ccc(C)cc1)S(=O)(=O)c1ccc(SC)cc1", "Potency": "inactive"},
      {"smiles": "CCCOc1c(OC)cccc1C1CC(=O)Nc2c1c(C)nn2-c1ccc(OC)nn1", "note": "(stereo unspecified)", "Potency": "inactive"},
      {"smiles": "Cc1ccc(NC(=O)CN2C(=O)C(C)(C)c3cc(S(=O)(=O)N4CCCCC4)ccc32)cc1F", "Potency": "inactive"},
      {"smiles": "O=C(COC(=O)CNC(=O)C1CCCCC1)NCc1ccccc1", "Potency": "inactive"},
      {"smiles": "COCCN1C(=O)[C@@H]2C[C@@H](CN2C(=O)Nc2ccccc2)Oc2ccccc21", "Potency": "inactive"},
      {"smiles": "COc1ccc(C(=O)N/N=C2\\CCS(=O)(=O)c3ccc(F)cc32)cc1OC", "Potency": "inactive"},
      {"smiles": "Cc1nc2nc(CC(=O)NCc3ccccc3)nn2c(C)c1Cc1ccc(Cl)cc1", "Potency": "inactive"},
      {"smiles": "COc1ccc(S(=O)(=O)Nc2ccc(O)c(Sc3nc4ccccc4s3)c2)cc1", "Potency": "44.7 µM (active) and 22.4 µM (active)"},
      {"smiles": "O=C(NC1CCCc2c1[nH]c1ccc(F)cc21)c1n[nH]c2c1CCCC2", "note": "(stereo unspecified)", "Potency": "inactive"},
      {"smiles": "COc1cc(/C=C/c2nc3ccccc3s2)ccc1OC(F)F", "Potency": "inactive"},
      {"smiles": "Oc1c(Cl)cc(Cl)c(Cl)c1Cc1c(O)c(Cl)cc(Cl)c1Cl", "Potency": "7.08 µM (active)"},
      {"smiles": "Cc1ccc(C(=O)N2CCC3(CC2)NC(=O)N(Cc2ccc(F)cc2)C3=O)cc1", "Potency": "inactive"},
      {"smiles": "Cc1[nH]c2ccccc2c1C=O", "Potency": "inactive"},
      {"smiles": "CC(OC(=O)c1cc2cc(F)ccc2s1)C(=O)N1CCNC1=O", "note": "(stereo unspecified)", "Potency": "inactive"},
      {"smiles": "CCC(=O)Nc1ccc2nnc(-c3ccc(C(=O)Nc4ccc(OC)cc4)cc3)n2c1", "Potency": "inactive"},
      {"smiles": "O=C(Nc1ccc(S(=O)(=O)Nc2ncccn2)cc1)C12CC3CC(CC(C3)C1)C2", "Potency": "inactive"},
      {"smiles": "Cc1nc2sccn2c(=O)c1S(=O)(=O)NCCc1ccccc1", "Potency": "inactive"},
      {"smiles": "CCCCNC(=O)C(C#N)c1nc2ccccc2nc1N1CCN(C(=O)OCC)CC1", "note": "(stereo unspecified)", "Potency": "inactive"},
      {"smiles": "CN(C)c1ccc(NC(=O)Cn2cnc3c2c(=O)n(C)c(=O)n3C)cc1", "Potency": "inactive"},
      {"smiles": "O=C(CCNc1c(-c2ccc(F)cc2)nc2cnccn12)Nc1ccc2c(c1)OCO2", "Potency": "inactive"},
      {"smiles": "CCCOC(=O)c1cc(NC(=O)c2cc(Cl)c(OC)c(Cl)c2)ccc1N1CCOCC1", "Potency": "5.62 µM (active)"},
      {"smiles": "Cc1cccc(NC(=O)CSc2nc(-c3ccco3)cc(C(F)(F)F)n2)c1C", "Potency": "inactive"},
      {"smiles": "CCOc1ccc2[nH]c(=O)c(CN(CCCO)C(C)=O)cc2c1", "Potency": "inactive"},
      {"smiles": "Nc1ccc(-c2cc(C(=O)O)c3cc(Cl)ccc3n2)cc1", "Potency": "inactive"},
      {"smiles": "CC(=O)N1CCN(C(C(=O)O)c2cn(CCC(=O)O)c3cc(Br)ccc23)CC1", "note": "(stereo unspecified)", "Potency": "inactive"},
      {"smiles": "Cc1cnc(-c2ccncc2)n1CCN", "Potency": "3.55 µM (active)"},
      {"smiles": "O=C1CC(NCc2ccoc2)CN1CCc1cccc(Cl)c1", "note": "(stereo unspecified)", "Potency": "inactive"},
      {"smiles": "O=C(O)/C=C/c1ccc(Cl)cc1Cl", "Potency": "inactive"},
      {"smiles": "Cc1ccc(-c2nnc3c4ccccc4c(C)nn23)cc1NC(=O)c1cccc(Br)c1", "Potency": "inactive"},
      {"smiles": "CCN1C(=O)COc2ccc(NC(=O)c3cc(=O)c4cc(Cl)c(C)cc4o3)cc21", "Potency": "inactive"},
      {"smiles": "CCOc1ccccc1NC(=O)c1cnc2ccccc2n1", "Potency": "inactive"},
      {"smiles": "CCOC(=O)c1c(S(=O)(=O)N2CCCC(C(=O)NCc3cccc(C)c3)C2)c(C)n(C)c1C", "note": "(stereo unspecified)", "Potency": "inactive"},
      {"smiles": "CCOC(=O)c1c(NC(=O)c2c(-c3ccccc3)noc2C)sc2c1CCC2", "Potency": "inactive"},
      {"smiles": "Oc1c(Br)cc(/C=N/NC(=S)NCC2CCCO2)cc1Br", "note": "(stereo unspecified)", "Potency": "inactive"},
      {"smiles": "CCC(=O)Oc1ccc2cc(-c3ccccc3)c(=O)oc2c1", "Potency": "inactive"},
      {"smiles": "CC(C)C(=O)N1CCC2(CC1)OC(=O)N(Cc1ccccc1F)C2(C)c1ccccc1", "note": "(stereo unspecified)", "Potency": "inactive"},
      {"smiles": "CCc1ccc(-c2nc(-c3nc(-c4cccs4)cs3)sc2C)cc1", "Potency": "inactive"},
      {"smiles": "COc1cccc(NC(=O)c2csnn2)c1", "Potency": "inactive"},
      {"smiles": "Oc1ccccc1C1=NN(c2ccccc2)C(c2ccccc2)C1", "note": "(stereo unspecified)", "Potency": "15.8 µM (active)"},
      {"smiles": "Cc1ccccc1C(=O)Nc1ccc2c(c1)nc(CCn1ccccc1=O)n2C", "Potency": "inactive"},
      {"smiles": "COc1ccccc1CN(C)C(=O)NCc1ccc(S(=O)(=O)N2CCCCC2)cc1", "Potency": "inactive"},
      {"smiles": "CCc1ccccc1NC(=O)CSc1nc2ccccc2nc1C", "Potency": "inactive"},
      {"smiles": "C/C(=N\\NC(=S)NCc1ccccc1)c1ccc(Cl)cc1", "Potency": "31.6 µM (active)"},
      {"smiles": "CCOC(=O)C(NS(=O)(=O)c1ccc(C)cc1)(C(F)(F)F)P(=O)(OCC(C)C)OCC(C)C", "note": "(stereo unspecified)", "Potency": "39.8 µM (active)"},
      {"smiles": "Cc1ccc(NC(=O)c2c(NC(=O)CCC(=O)O)sc3c2CCCCC3)cc1", "Potency": "20 µM (active)"},
      {"smiles": "Cc1oc2cc([N+](=O)[O-])c(O)c([N+](=O)[O-])c2c1C(=O)c1ccc(Br)cc1", "Potency": "28.2 µM (active)"},
      {"smiles": "O=C(Nc1ccc(N2CCOCC2)c(Cl)c1)c1ccc2c3c(cccc13)CC2", "Potency": "inactive"},
      {"smiles": "NC(=O)[C@@H](Cc1ccccc1)NC(=O)C1=C[C@@H](NS(=O)(=O)c2cccc(C(F)(F)F)c2)[C@@H](O)[C@H](O)C1", "Potency": "inactive"},
      {"smiles": "CCCC1CCC(c2ccc(-c3ccc(CC)cn3)cc2F)CC1", "note": "(stereo unspecified)", "Potency": "inactive"},
      {"smiles": "CN(Cc1ccc(F)cc1F)C(=O)COc1ccc2ccc(=O)oc2c1", "Potency": "inactive"},
      {"smiles": "COc1cc(C2C(C(=O)c3ccco3)=C(O)C(=O)N2c2cc(C)on2)ccc1OCc1ccccc1", "note": "(stereo unspecified)", "Potency": "inactive"}
    ]}
  ]
}
